Eleven molecules from PubChem BioAssay can be followed below.

Structures are written as SMILES. Active and inactive are the calls of the source. Unless noted, no rule for the calls is given here.

Assay [1] can be described thus: liver-stage malaria parasite load reduction – cell-based, known kinase inhibitor set, luminescence, hepatoma host viability (AID 624392).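 Also: infected cells incubated roughly two days before readout.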 Conditions: Plasmodium liver stage in hepatoma cells, luciferase luminescence, concentration not given here; liver cell % of control: measured here: host liver cell viability; parasite % of control: stronger effect = lower value.
Assay [2] in a line: altered dexamethasone sensitivity, NF-kB reporter, cell-based, luciferase, IL-1B stimulus (AID 624486).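 As to percent of negative control (+Dex): 100% = mean signal of vehicle control wells on the plate.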 Conditions: IL-1B + dexamethasone, luminescence; percent of negative control (+Dex): actives lie on both sides, concentration not given here; z-score: measured here: IL-1B alone, no Dex.
A short description of assay [3]: C. elegans survival during P. aeruginosa infection – whole organism (AID 651566).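 Also: tested at 14 µM; sign flipped so higher z means a lower ratio.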 Conditions: C. elegans killed by P. aeruginosa, survival ratio.
A short description of assay [4]: pro-inflammatory signaling induction in mouse macrophages – cell-based, murine, luminescence (AID 652131). Conditions: murine macrophage pro-inflammatory reporter, stronger effect = higher value.
Assay [5] addresses Cellular tumor antigen p53 (Homo sapiens) (UniProt P04637). Kind of assay: GFP-p53 level modulators in HPV16+ cells – imaging, known kinase inhibitor set, EGFP/DsRed ratio (AID 1053116).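 Also: cells exposed to compounds for 24 h at 37 °C before reading.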 The settings on record: GFP-p53 stability, stronger effect = higher value; EGFP object count: measured here: GFP-p53 positive objects count.
A short description of assay [6]: inducers of IRF3 signaling, differentiated THP-1 – cell-based, PMA-stimulated THP-1, luminescence (AID 1053176). Conditions: PMA-differentiated THP-1, IRF3 reporter luminescence; stronger effect = higher value.
Assay [7] is described as follows: MELAS cybrid and Rieske KO viability enhancers – cell-based, MELAS cybrids, Rieske KO mouse fibroblasts, CellTiter-Glo, primary screen (AID 1508586;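 active = mean z-score across replicates of 1.96 or higher in either the MELAS or the Rieske mutant cell line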;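 also: z relative to plate mean and SD of compound and empty wells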). Conditions: low glucose. A general note: ATP-based viability assays read luminescence as a measure of living cells.
[8] abbreviates: MELAS cybrid survival, CellTiter-Glo 48 h, stronger effect = higher value.
[9] abbreviates: Rieske KO mouse fibroblast survival, CellTiter-Glo 72 h.

Chain of Cellular tumor antigen p53 (Homo sapiens) (P04637 whole entry, looked up): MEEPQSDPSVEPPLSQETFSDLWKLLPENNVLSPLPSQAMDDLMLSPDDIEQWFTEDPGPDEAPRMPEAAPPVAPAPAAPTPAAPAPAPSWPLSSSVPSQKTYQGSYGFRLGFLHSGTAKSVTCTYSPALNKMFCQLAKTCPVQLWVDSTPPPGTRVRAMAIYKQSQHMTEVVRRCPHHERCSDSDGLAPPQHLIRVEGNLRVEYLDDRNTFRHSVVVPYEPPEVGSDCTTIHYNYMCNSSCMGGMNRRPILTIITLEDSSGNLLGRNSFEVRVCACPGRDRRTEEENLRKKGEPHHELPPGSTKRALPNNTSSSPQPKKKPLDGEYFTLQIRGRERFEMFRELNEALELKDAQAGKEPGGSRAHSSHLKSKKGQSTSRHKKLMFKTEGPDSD

Consider `Nc1nccc(-c2c(-c3ccc(F)cc3)nn3cc(C(F)(F)F)ccc23)n1`, for which the liver cell % of control in assay [1] turned out to be 111%. The parasite % of control in assay [1] is 130% (inactive). Moreover, the percent of negative control (+Dex) in assay [2] is 107% (inactive). The z-score was 1.32 in assay [2]; -0.745 (inactive) in assay [3]; -0.016 (inactive) in assay [4]; -0.218 (inactive) in assay [7] (setting [8]); -0.148 in assay [7] (setting [9]). In addition, the EGFP object count in assay [5] is 5.5. The EGFP/DsRed ratio in assay [5] was 0.148 (inactive). Also, in assay [6], the fraction signal was -0.0075 (inactive).
Regarding `CN1CCN(C(=O)c2ccc(NC(=O)Nc3ccc(N(C)c4ccnc(Nc5ccc(CS(C)(=O)=O)cc5)n4)cc3)cc2)CC1`, the liver cell % of control in assay [1] was 86.4%. The parasite % of control in assay [1] is 77.1% (inactive). In assay [2], the percent of negative control (+Dex) was 85.5% (inactive). Besides, the z-score in assay [2] was -0.585; in assay [3], 0.175 (inactive); in assay [4], 4.5 (inactive); in assay [7] (setting [8]) it was 0.142 (inactive); in assay [7] (setting [9]) it was 0.134. The EGFP object count in assay [5] came to 2. For the same molecule, the EGFP/DsRed ratio in assay [5] is 0.13 (inactive). For the same molecule, in assay [6], the fraction signal was -0.0115 (inactive).
Take `COc1ccc(-c2nn3ncccc3c2-c2ccnc(Nc3ccc(Cl)c(C(F)(F)F)c3)n2)cc1`: the liver cell % of control in assay [1] turned out to be 101%. Besides, in assay [1], the parasite % of control was 87.8% (inactive). Also, in assay [2], the percent of negative control (+Dex) was 98% (inactive). The z-score in assay [2] is 0.34; in assay [3], -1.15 (inactive); in assay [4], -0.74 (inactive); in assay [7] (setting [8]), 1.48 (inactive); in assay [7] (setting [9]) it was -0.347. In assay [5], the EGFP object count came to 2.5. Moreover, the EGFP/DsRed ratio in assay [5] was 0.0806 (inactive). Besides, the fraction signal in assay [6] is -0.0025 (inactive).
`Nc1ncc(-c2cccc(S(N)(=O)=O)c2)c2scc(-c3ccc(F)c(Cl)c3)c12` returned a liver cell % of control in assay [1] of 86.2%. Also, the parasite % of control in assay [1] was 63% (inactive). The percent of negative control (+Dex) in assay [2] was 101% (inactive). Besides, the z-score was -0.045 in assay [2]; 0.425 (inactive) in assay [3]; 0.178 (inactive) in assay [4]; -0.767 (inactive) in assay [7] (setting [8]); -0.224 in assay [7] (setting [9]). In assay [5], the EGFP object count was 7. Moreover, the EGFP/DsRed ratio in assay [5] was 0.225 (inactive). Also, the fraction signal in assay [6] was -0.008 (inactive).
The molecule `CCn1cc(-c2ccnc3[nH]ccc23)c(-c2cccc(NC(=O)Nc3ccc(OCc4ccccc4)cc3)c2)n1` showed a liver cell % of control in assay [1] of 76%. In addition, the parasite % of control in assay [1] is 95.6% (inactive). In addition, in assay [2], the percent of negative control (+Dex) was 93.5% (inactive). The z-score in assay [2] was 0.135; in assay [3], -1.14 (inactive); in assay [4] it was -1.24 (inactive); in assay [7] (setting [8]) it was 0.828 (inactive); in assay [7] (setting [9]), 0.137. The EGFP object count in assay [5] was 6.5. The EGFP/DsRed ratio in assay [5] is 0.11 (inactive). Also, the fraction signal in assay [6] is -0.0115 (inactive).
For `NC(=O)c1ccc(Oc2nccc(-c3c(-c4ccc(F)cc4)ncn3C3CCNCC3)n2)cc1`, the liver cell % of control in assay [1] came to 89.2%. Besides, the parasite % of control in assay [1] was 144% (inactive). Besides, in assay [2], the percent of negative control (+Dex) is 96% (inactive). Further, the z-score was 0.125 in assay [2]; 0.14 (inactive) in assay [3]; 0.154 (inactive) in assay [4]; 0.243 (inactive) in assay [7] (setting [8]); -0.477 in assay [7] (setting [9]). Moreover, the EGFP object count in assay [5] stood at 8.5. For the same molecule, the EGFP/DsRed ratio in assay [5] was 0.173 (inactive). In assay [6], the fraction signal is -0.008 (inactive).
As to `CNC(=O)c1cncc(/C=C/c2c(C)cccc2C)c1`, in assay [1], the liver cell % of control came to 106%. In addition, in assay [1], the parasite % of control is 86.6% (inactive). Moreover, in assay [2], the percent of negative control (+Dex) was 91.5% (inactive). Also, the z-score in assay [2] is 0.11; in assay [3] it was 0.025 (inactive); in assay [4], -0.466 (inactive); in assay [7] (setting [8]), 1.23 (inactive); in assay [7] (setting [9]), 0.0124. Besides, in assay [5], the EGFP object count is 4. In addition, the EGFP/DsRed ratio in assay [5] is 0.149 (inactive). In assay [6], the fraction signal was 0.0135 (inactive).
In the case of `Cc1ccc(NC(=O)CC2CC2)cc1-c1ccc(C(=O)NCC2CC2)cc1`, the liver cell % of control in assay [1] came to 75.5%. In addition, the parasite % of control in assay [1] is 149% (inactive). Moreover, the percent of negative control (+Dex) in assay [2] is 98.5% (inactive). Also, the z-score in assay [2] is 0.735; in assay [3], -1.18 (inactive); in assay [4] it was 0.093 (inactive); in assay [7] (setting [8]), -0.893 (inactive); in assay [7] (setting [9]), -0.555. In addition, the EGFP object count in assay [5] was 6. Besides, the EGFP/DsRed ratio in assay [5] is 0.154 (inactive). In assay [6], the fraction signal is -0.006 (inactive).
The molecule `C#Cc1cccc(Nc2ncnc3ccc(OCCCCNCCS(C)(=O)=O)cc23)c1` showed a liver cell % of control in assay [1] of 80.2%. Besides, in assay [1], the parasite % of control is 197% (inactive). Besides, in assay [2], the percent of negative control (+Dex) is 70.5% (inactive). Besides, the z-score is -1.95 in assay [2]; 0.035 (inactive) in assay [3]; -0.695 (inactive) in assay [4]; -0.125 (inactive) in assay [7] (setting [8]); -0.333 in assay [7] (setting [9]). For the same molecule, the EGFP object count in assay [5] is 4. Further, in assay [5], the EGFP/DsRed ratio is 0.148 (inactive). Also, the fraction signal in assay [6] is 0.0175 (inactive).
In assay [1], `CCN1CCC(CC(=O)Nc2n[nH]c3nc(-c4cccs4)c(Br)cc23)CC1` registered a liver cell % of control of 76.8%. In addition, the parasite % of control in assay [1] is 72.5% (inactive). Moreover, the percent of negative control (+Dex) in assay [2] is 88% (inactive). The z-score in assay [2] was -0.195; in assay [3], 0.735 (inactive); in assay [4], -0.532 (inactive); in assay [7] (setting [8]), 0.148 (inactive); in assay [7] (setting [9]), -0.143. In assay [5], the EGFP object count came out at 8.5. In addition, the EGFP/DsRed ratio in assay [5] is 0.138 (inactive). For the same molecule, in assay [6], the fraction signal was 0.006 (inactive).
Turning to `CCS(=O)(=O)c1ccc(OC)c(Nc2ncc(-c3cccc(OC)c3)o2)c1`, the liver cell % of control in assay [1] came to 161%. Besides, the parasite % of control in assay [1] was 16.6% (inactive). The percent of negative control (+Dex) in assay [2] is 78.5% (inactive). In addition, the z-score is -0.275 in assay [2]; 0.285 (inactive) in assay [3]; -0.544 (inactive) in assay [4]; 1.48 (inactive) in assay [7] (setting [8]); -0.42 in assay [7] (setting [9]). The EGFP object count in assay [5] is 4.5. Besides, the EGFP/DsRed ratio in assay [5] was 0.129 (inactive). Besides, in assay [6], the fraction signal was 0.002 (inactive).
